Assay results from PubChem BioAssay (EPA / NIEHS).
Inconclusive results are not listed. Where a structure was tested more than once in an assay, its records may differ in their call. Active and inactive are the calls of the source. The calls were made as follows: active = hit-call score of the fitted dose curve at least 0.9, where 1 is the maximum; inconclusive = response in the unintended direction; inactive = score below 0.9.

Experiment: ATG_M_06_TRANS: Attagene TRANS-FACTORIAL HepG2 Assay for M06 Transcription Factor (Internal Marker) (AID 2282983);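 as to AC50: potency for rise in reporter mRNA above DMSO baseline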
Conditions: HepG2 Attagene TRANS M06 internal marker reporter
Method: ATG_TRANS is a cell-based, multiplexed-readout assay that uses HepG2, a human liver cell line, with measurements taken at 24 hours after chemical dosing in a 24-well plate.ATG_M_06_TRANS is one of 30 assay component(s) measured or calculated from the ATG_TRANS assay. It is designed to make measurements of mRNA induction, a form of inducible reporter, as detected with fluorescence intensity signals by Reverse transcription polymerase chain reaction (RT-PCR) and Capillary electrophoresis technology.Data from the assay component ATG_M_06_TRANS was analyzed into 1 assay endpoint. This assay endpoint, ATG_M_06_TRANS, was analyzed in the positive analysis fitting direction relative to DMSO as the negative control and baseline of activity. Using a type of inducible reporter, measures of mRNA for gain-of-signal activity can be used to understand the background control at the transcription factor-level as they relate to the gene . Furthermore, this assay endpoint can be referred to as a secondary readout, because this assay has produced multiple assay endpoints where this one serves a background control function. To generalize the intended target to other relatable targets, this assay endpoint is annotated to the background measurement intended target family, where the subfamily is internal marker.
Human liver HepG2 cells are transiently transfected with multiple reporter transcription units (MRTUs) in 6-well plates using FuGene 6 reagent (Roche; 3 ml FuGene/1 mg DNA). The MRTU constructs are regulated by a cis-regulating element (promoter). […] A major difference between the CIS and TRANS system is that in CIS activities of endogenous TFs are measured, whereas the TRANS assay evaluates changes in activities of exogenous, chimeric NR-Gal4 proteins. […] At the end of 24 hour incubation, total RNA was isolated using TriZol reagent (Invitrogen). The isolated RNA is then reverse-transcribed using oligo(dT) primer and Mo-MLV reverse transcriptase (Invitrogen) with DNAse I (Ambion) treatment for 30 min. The one-tenth of the produced cDNA was amplified by PCR using Taq DNA polymerase (Invitrogen) and two reporter sequence-specific primers. The PCR products were fluorescently labeled by primer extension with 6-arboxyfluorescein (6-FAM) 5'-labeled reporter sequence-specific primer (2 min at 95 C, 20 s at 68 C and 10 min at 72 C) and these products were digested with 5U of HpaI (New England Biolabs) for 2h at 37 C. The fragments were purified using Qiaquick PCR columns (Qiagen), analyzed on an ABI 3130xL genetic analyzer (Applied Biosystems) with peak positions identified by using a set of X-rhodamine (ROX)-labeled MapMarker1000 molecular weight standards (BioVentures). The raw capillary electrophoresis data was processed using Attagraph software (Attagene).

outcome, inactive:
CC1=NN(c2ccccc2)C(=O)C1
CCCCCCOC(=O)c1ccc(O)cc1
Cc1ccc2ccc3ccc(C)cc3c2c1
NC(=NCCCCCCN=C(N)/N=C(\N)Nc1ccc(Cl)cc1)/N=C(\N)Nc1ccc(Cl)cc1
NC(C(F)(F)F)C(F)(F)F
CCOC=C(C(=O)OCC)C(=O)OCC
CNNCc1ccc(C(=O)NC(C)C)cc1
COc1cc(OC)nc(NC(=O)NS(=O)(=O)Nc2ccccc2C(=O)N(C)C)n1
FC(OC(F)(F)C(F)(F)C(F)(F)F)C(F)(F)F (stereo not given)
C/C=C/C(=O)C1=C(C)CCCC1(C)C
Cc1ccccc1C(OCCN(C)C)c1ccccc1 (stereo not given)
C[C@]12CC[C@@H]3c4ccc(O)cc4CC[C@H]3[C@@H]1C[C@@H](O)[C@@H]2O
CC1COCc2cc3c(cc21)C(C)(C)C(C)C3(C)C (stereo not given)
C=CC(=O)OCCC(F)(F)C(F)(F)C(F)(F)C(F)(F)C(F)(F)C(F)(F)F
CCCCC=O
NCc1cccc(CN)c1
CCCCCCc1ccc(N)cc1
CC(C)c1c(C(=O)Nc2ccccc2)c(-c2ccccc2)c(-c2ccc(F)cc2)n1CC[C@@H](O)C[C@@H](O)CC(=O)O
CCCCC(CC)C(=O)OCCOCCOCCOCCOC(=O)C(CC)CCCC (stereo not given)
O=C1C=CC(=O)N1c1cccc(N2C(=O)C=CC2=O)c1
C[N+](C)(CCCNS(=O)(=O)CCC(F)(F)C(F)(F)C(F)(F)C(F)(F)C(F)(F)C(F)(F)F)CC(=O)[O-]
O=C(O)CN(CCCN(CC(=O)O)CC(=O)O)CC(=O)O
CCCCc1ccc2ccccc2c1S(=O)(=O)O
O=C(Nc1ccc(Cl)c(Cl)c1)c1cc(Cl)cc(Cl)c1O
CCCCCCCCC1CCC(=O)O1 (stereo not given)
C=CC(=C)CC/C=C(\C)CCC=C(C)C
O=S(=O)(O)c1ccc2cc(O)ccc2c1
O=C(O)C(F)(F)OC(F)(F)C(F)(F)OC(F)(F)C(F)(F)OC(F)(F)C(F)(F)C(F)(F)C(F)(F)F
Cc1cc(=O)oc2cc(O)ccc12
Cc1ccc(C)c(S(=O)(=O)O)c1
O=S(=O)(O)C(F)(F)C(F)(F)C(F)(F)C(F)(F)C(F)(F)C(F)(F)C(F)(F)C(F)(F)C(F)(F)C(F)(F)F
CC(C)(C)C1CCCCC1O (stereo not given)
CCCCCCCCCCCC
c1cc[nH]c1
CCC(C)c1nccnc1OC (stereo not given)
FC(F)(F)C(F)(F)C(F)(F)C(F)(F)I
O=C1OC2(c3ccccc31)c1cc(I)c(O)c(I)c1Oc1c2cc(I)c(O)c1I
CCC1CO1 (stereo not given)
CCC(=O)O

AC50, active:
NC(=NCCCCCCN=C(N)/N=C(\N)Nc1ccc(Cl)cc1)/N=C(\N)Nc1ccc(Cl)cc1 23.3 µM
